Reference: PubChem BioAssay (NCATS)
Results filed as inconclusive are left out. Where a call stands in place of a potency, no number is given. The source made the active and inactive calls. The call rests on the fitted dose curve; in most records, active means well fitted curve in the direction sought with a large enough effect; inconclusive means small, poorly fitted or top-dose-only effect, or another doubt; inactive means no such curve, though single readings can be large; an effect the other way counts as inactive or inconclusive.

Key:
[1] = target: Metallo-beta-lactamase type 2 (Klebsiella pneumoniae) (UniProt C7C422); test: qHTS to identify inhibitors of the New Delhi Metallo-beta-lactamase (NDM): assay validation screen against the NCATS LOPAC Collection (AID 1794843); further: series mostly up to about 38 µM
Metallo-beta-lactamase type 2 (Klebsiella pneumoniae), sequence (C7C422 whole entry, looked up): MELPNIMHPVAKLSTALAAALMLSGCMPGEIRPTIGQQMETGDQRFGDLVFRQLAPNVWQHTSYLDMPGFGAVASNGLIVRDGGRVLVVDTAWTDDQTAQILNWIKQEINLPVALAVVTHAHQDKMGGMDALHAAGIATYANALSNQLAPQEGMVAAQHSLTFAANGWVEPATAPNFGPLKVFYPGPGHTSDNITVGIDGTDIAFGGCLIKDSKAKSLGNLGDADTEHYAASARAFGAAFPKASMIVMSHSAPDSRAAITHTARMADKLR
Outline: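 Absorbance at 485 nm from nitrocefin turnover (50 uM solution added), read at plateau, gives the read-out. Compounds in DMSO were incubated first with 2 nM final NDM-1 in pH 7.0 HEPES buffer containing 1 uM ZnSO4 and 0.01% Tween20.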

[2] = target: Glutathione peroxidase 1 (Homo sapiens) (UniProt P07203); test: Primary qHTS Assay for Inhibitors of Recombinant Selenoprotein Glutathione Peroxidase 1 (GPX1) (AID 1845191); further: nearly all actives have a fitted effect of over 65% in size
Glutathione peroxidase 1 (Homo sapiens), sequence (P07203 whole entry, looked up): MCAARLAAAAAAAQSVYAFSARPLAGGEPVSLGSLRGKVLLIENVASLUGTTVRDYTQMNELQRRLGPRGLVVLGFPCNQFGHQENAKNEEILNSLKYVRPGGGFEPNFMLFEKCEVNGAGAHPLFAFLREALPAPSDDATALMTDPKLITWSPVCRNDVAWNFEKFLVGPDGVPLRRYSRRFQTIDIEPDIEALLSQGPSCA
Outline: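 Recombinant GPX1 (10 nM final) was preincubated with compound for 30 min at room temperature, then reacted with 1 mM GSH, 0.5 mM CHP, 0.5 mM NADPH and 100 nM glutathione reductase; NADPH fluorescence (340/450 nm) was read at 0 and 15 min.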

[3] = target: Phospholipid hydroperoxide glutathione peroxidase GPX4 (Homo sapiens) (UniProt P36969); test: Primary qHTS Assay for Inhibitors of Recombinant Selenoprotein Glutathione Peroxidase 4 (GPX4) (AID 1845192); further: nearly all actives have a fitted effect of over 65% in size
Phospholipid hydroperoxide glutathione peroxidase GPX4 (Homo sapiens), sequence (P36969 whole entry, looked up): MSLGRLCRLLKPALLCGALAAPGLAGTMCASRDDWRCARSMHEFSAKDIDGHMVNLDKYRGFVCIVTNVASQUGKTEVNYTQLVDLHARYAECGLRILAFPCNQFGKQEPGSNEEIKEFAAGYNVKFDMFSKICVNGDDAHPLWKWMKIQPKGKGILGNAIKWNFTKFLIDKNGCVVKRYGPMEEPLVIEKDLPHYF
Outline: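 GR-coupled readout: 100 nM GR, 1 mM GSH, 0.5 mM NADPH; NADPH fluorescence (ex 340/em 450 nm) read at t=0 and after 15 min RT. GPX4 200 nM, preincubated 30 min with compound; substrate 0.5 mM CHP.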

[4] = Quantitative High-Throughput drug screen in 47 multiple myeloma cell lines against the NCATS MIPE library collection: Delta47_JCRB cell viability assay (AID 1918925; further: nearly all actives have a fitted effect of over 45% in size; further: potency means the concentration at half of the fitted maximal effect)
Outline: (§1)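 CellTiter-Glo luminescence (ATP) after 48 h compound exposure, 37C/5% CO2; 500 cells/well; MIPE 4.0 approved/investigational drugs pinned in; DMSO = 100%, media only = 0% viability.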

[5] = Quantitative High-Throughput drug screen in 47 multiple myeloma cell lines against the NCATS MIPE library collection: EJM_DSMZ cell viability assay (AID 1918926; further: nearly all actives have a fitted effect of over 30% in size; further: potency means the concentration at half of the fitted maximal effect)
Outline: as §1

[6] = Quantitative High-Throughput drug screen in 47 multiple myeloma cell lines against the NCATS MIPE library collection: AMO1_DSMZ cell viability assay (AID 1918927; further: nearly all actives have a fitted effect of over 30% in size; further: potency means the concentration at half of the fitted maximal effect)
Outline: as §1

[7] = Quantitative High-Throughput drug screen in 47 multiple myeloma cell lines against the NCATS MIPE library collection: KMM1_JCRB cell viability assay (AID 1918960); further: nearly all actives have a fitted effect of over 30% in size; further: potency means the concentration at half of the fitted maximal effect
Outline: (§2)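 ATP readout (CellTiter-Glo), 48 h drug incubation, 37 °C/5% CO2, 500 cells per well; normalisation to DMSO (100%) and media-only (0%) controls.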

[8] = Quantitative High-Throughput drug screen in 47 multiple myeloma cell lines against the NCATS MIPE library collection: KHM11_PLB cell viability assay (AID 1918962); further: nearly all actives have a fitted effect of over 35% in size; further: potency means the concentration at half of the fitted maximal effect
Outline: as §1

[9] = Quantitative High-Throughput drug screen in 47 multiple myeloma cell lines against the NCATS MIPE library collection: JIM3_ECACC cell viability assay (AID 1918963; further: nearly all actives have a fitted effect of over 35% in size; further: potency means the concentration at half of the fitted maximal effect)
Outline: as §1

[10] = Quantitative High-Throughput drug screen in 47 multiple myeloma cell lines against the NCATS MIPE library collection: H1112_PLB cell viability assay (AID 1918967; further: nearly all actives have a fitted effect of over 30% in size; further: potency means the concentration at half of the fitted maximal effect)
Outline: as §1

[11] = Quantitative High-Throughput drug screen in 47 multiple myeloma cell lines against the NCATS MIPE library collection: ARP1_JJKsccF8 cell viability assay (AID 1918928; further: nearly all actives have a fitted effect of over 40% in size; further: potency means the concentration at half of the fitted maximal effect)
Outline: as §2

[12] = Quantitative High-Throughput drug screen in 47 multiple myeloma cell lines against the NCATS MIPE library collection: Karpas620_DSMZ cell viability assay (AID 1918959); further: nearly all actives have a fitted effect of over 30% in size; further: potency means the concentration at half of the fitted maximal effect
Outline: as §1

[13] = Quantitative High-Throughput drug screen in 47 multiple myeloma cell lines against the NCATS MIPE library collection: JIM1_ECACC cell viability assay (AID 1918964; further: potency means the concentration at half of the fitted maximal effect)
Outline: as §1

[14] = Quantitative High-Throughput drug screen in 47 multiple myeloma cell lines against the NCATS MIPE library collection: INA6_PLB cell viability assay (AID 1918965; further: nearly all actives have a fitted effect of over 55% in size; further: potency means the concentration at half of the fitted maximal effect)
Outline: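 Myeloma cells (500 per well) were exposed to MIPE 4.0 compounds by pin transfer and incubated 48 hours at 37C, 5% CO2. Viability was read as ATP by CellTiter-Glo luminescence, normalised to DMSO (100%) and media-only (0%) wells.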

[15] = Quantitative High-Throughput drug screen in 47 multiple myeloma cell lines against the NCATS MIPE library collection: FR4_PLB cell viability assay (AID 1918924; further: nearly all actives have a fitted effect of over 35% in size; further: potency means the concentration at half of the fitted maximal effect)
Outline: as §1

[16] = Quantitative High-Throughput drug screen in 47 multiple myeloma cell lines against the NCATS MIPE library collection: ARD_JJKsccE7 cell viability assay (AID 1918929; further: potency means the concentration at half of the fitted maximal effect)
Outline: as §1

[17] = target: Luciferin 4-monooxygenase (Photinus pyralis) (UniProt P08659); test: Primary firefly luciferase (FLuc) qHTS assay for identification of artifact compounds. (AID 1845220); settings: outcome: dose series up to 54.1 µM; further: series mostly up to about 54 µM; nearly all actives have a fitted effect of over 60% in size
Outline: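 In this counter-screen for luciferase artifacts, test compounds met substrate (10 uM each luciferin and ATP) before 10 nM enzyme started the reaction. Light output was measured 5 min later.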

[18] = Primary fluorescence-based thiol-reactive (MSTI) qHTS assay for identification of artifact compounds. (AID 1845221);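 further: series mostly up to about 54 µM; thiol-reactive compounds lower the probe fluorescence signal; nearly all actives have a fitted effect of over 65% in size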
Outline: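 Thiol-reactive compounds detected by quenching of 4 uM MSTI fluorescence (525/598 nm) after 1 h room-temperature dark incubation in PBS pH 7.4, 2% DMSO. qHTS titration; percent inhibition Hill-fitted against Acetyl-MSTI/MSTI controls.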

[19] = test system: Nanoluciferase (engineered Oplophorus gracilirostris luciferase); test: Primary Nanoluciferase (NLuc) qHTS assay for identification of artifact compounds. (AID 1845222);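 further: NLuc secreted into diluted conditioned medium of S16 cells; series mostly up to about 54 µM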
Outline: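 Using secreted nanoluciferase in S16 culture medium (0.22 um filtered, 1:55 dilution), compounds were preincubated 15 min at RT. Signal was generated with Nano-Glo reagent (1:100) over 5 min.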

[20] = Primary redox qHTS assay for identification of artifact compounds. (AID 1845223)
Outline: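 Amplex Red (25 uM) and HRP (250 mU/mL) in HBSS, with compounds for 15 min, then 250 uM DTT for 30 min, room temperature, dark. Fluorescence 525/598 nm read; normalized to DMSO and 10 uM DA3003; Hill fit.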

Row | SMILES | outcome [1] | Potency [2] | Potency [3] | Potency [4] | Potency [5] | Potency [6] | Potency [7] | Potency [8] | Potency [9] | Potency [10] | Potency [11] | Potency [12] | Potency [13] | Potency [14] | Potency [15] | Potency [16] | outcome [17] | outcome [18] | outcome [19] | outcome [20]
1 | CN(C)c1nc(N(C)C)nc(N(C)C)n1 | inactive | inactive | inactive | inactive | inactive | inactive | inactive | inactive | inactive | inactive | – | – | – | – | – | – | – | – | – | –
2 | Cc1cn([C@H]2C=C[C@@H](CO)O2)c(=O)[nH]c1=O | inactive | inactive | inactive | – | inactive | inactive | inactive | – | – | inactive | inactive | inactive | inactive | – | – | – | – | – | – | –
3 | CN1CCC(=C2c3ccccc3CC(=O)c3sccc32)CC1 | inactive | inactive | inactive | 8.33 µM (active) | 20.9 µM (active) | 16.6 µM (active) | – | – | – | 6.62 µM (active) | inactive | – | – | 8.33 µM (active) | – | – | – | – | – | –
4 | COc1ccc(C2CNC(=O)C2)cc1OC1CCCC1 (stereo not drawn) | inactive | inactive | inactive | – | inactive | inactive | – | – | – | inactive | inactive | inactive | inactive | – | inactive | – | – | – | – | –
5 | CCC1(C)CC(=O)NC1=O (stereo not drawn) | inactive | inactive | inactive | inactive | inactive | inactive | inactive | inactive | inactive | inactive | inactive | inactive | – | inactive | – | 0.0037 µM (active) | – | – | – | –
6 | O=C(Nc1ccc([N+](=O)[O-])cc1Cl)c1cc(Cl)ccc1O | inactive | inactive | inactive | 1.32 µM (active) | 1.87 µM (active) | 0.526 µM (active) | 0.235 µM (active) | 1.32 µM (active) | 0.59 µM (active) | 1.32 µM (active) | 1.66 µM (active) | 0.935 µM (active) | 1.05 µM (active) | 0.935 µM (active) | 2.09 µM (active) | 0.526 µM (active) | – | – | – | –
7 | Clc1ccc2c(c1)C(N1CCNCC1)=Nc1ccccc1O2 | inactive | inactive | inactive | – | inactive | – | inactive | – | 26.4 µM (active) | – | – | inactive | inactive | – | inactive | – | inactive | inactive | inactive | inactive
8 | CC(C)NCC(O)COc1ccc(CCOCC2CC2)cc1 (stereo not drawn) | inactive | inactive | inactive | inactive | – | – | inactive | inactive | – | inactive | – | inactive | inactive | inactive | inactive | – | – | – | – | –
9 | O=C1N(c2ccccc2)c2ccccc2C1(Cc1ccncc1)Cc1ccncc1 | inactive | inactive | inactive | inactive | – | inactive | inactive | inactive | – | inactive | inactive | inactive | – | – | – | – | – | – | – | –
10 | COc1ccccc1N1CCN(CC(O)COc2cccc3ccccc23)CC1 (stereo not drawn) | inactive | inactive | inactive | inactive | inactive | inactive | inactive | – | 5.26 µM (active) | 16.6 µM (active) | 9.35 µM (active) | inactive | – | – | – | – | – | – | – | –
11 | CN(CCOc1ccc(NS(C)(=O)=O)cc1)CCc1ccc(NS(C)(=O)=O)cc1 | inactive | inactive | inactive | inactive | inactive | inactive | inactive | – | – | – | inactive | inactive | inactive | inactive | – | – | – | – | – | –
12 | C[C@H]1c2cccc(O)c2C(O)=C2C(=O)[C@]3(O)C(O)=C(C(N)=O)C(=O)[C@@H](N(C)C)[C@@H]3[C@@H](O)[C@@H]21 | inactive | inactive | inactive | 23.5 µM (active) | – | inactive | – | – | – | – | – | – | – | 37.2 µM (active) | – | – | – | – | – | –
13 | CCOC(=O)c1ncn2c1CN(C)C(=O)c1cc(F)ccc1-2 | inactive | inactive | inactive | inactive | – | inactive | inactive | – | – | inactive | 16.6 µM (active) | inactive | inactive | inactive | – | inactive | – | – | – | –
14 | CN(Cc1cnc2nc(N)nc(N)c2n1)c1ccc(C(=O)N[C@@H](CCC(=O)O)C(=O)O)cc1 | inactive | inactive | inactive | – | – | 0.0166 µM (active) | – | – | – | 0.0662 µM (active) | 0.0332 µM (active) | inactive | 0.0264 µM (active) | 0.0372 µM (active) | 37.2 µM (active) | – | – | – | – | –
15 | OCCN(CCO)c1nc(N2CCCCC2)c2nc(N(CCO)CCO)nc(N3CCCCC3)c2n1 | inactive | inactive | inactive | 23.5 µM (active) | – | 23.5 µM (active) | – | – | – | – | – | – | 23.5 µM (active) | – | – | – | – | – | – | –
16 | Cc1ccc(-c2cc(C(F)(F)F)nn2-c2ccc(S(N)(=O)=O)cc2)cc1 | inactive | inactive | inactive | 16.6 µM (active) | inactive | inactive | inactive | inactive | – | – | inactive | inactive | – | – | inactive | – | inactive | inactive | inactive | inactive
17 | Cc1cc(C(C)(C)C)cc(C)c1CC1=NCCN1 | inactive | inactive | inactive | inactive | inactive | inactive | – | inactive | – | inactive | inactive | inactive | – | – | – | – | – | – | – | –
18 | COc1cc2c(c(OC)c1OC)-c1ccc(OC)c(=O)cc1[C@@H](NC(C)=O)CC2 | inactive | inactive | inactive | – | inactive | inactive | inactive | – | – | – | – | inactive | inactive | inactive | – | – | – | – | – | –
